By AC50 is commonly meant the concentration giving half of the maximal activity seen.

This is an account of results in PubChem BioAssay (EPA / NIEHS).

Activity calls are given as the source filed them. Rule for the calls: active = hit-call score of the fitted dose curve at least 0.9, where 1 is the maximum; inactive = score below 0.9.

In this assay the target is Signal transducer and activator of transcription 3 (Homo sapiens) (UniProt P40763). As to the kind of experiment: ATG_STAT3_CIS: Attagene CIS-FACTORIAL HepG2 Assay for human Signal Transducer and Activator of Transcription 3 (STAT3) (AID 2282963). To be noted: HepG2, Attagene cis-factorial STAT3 reporter transcription; actives raise or lower the signal. How it is done: ATG_CIS is a cell-based, multiplexed-readout assay that uses HepG2, a human liver cell line, with measurements taken at 24 hours after chemical dosing in a 24-well plate.ATG_STAT3_CIS is one of 52 assay component(s) measured or calculated from the ATG_CIS assay. It is designed to make measurements of mRNA induction, a form of inducible reporter, as detected with fluorescence intensity signals by Reverse transcription polymerase chain reaction (RT-PCR) and Capillary electrophoresis technology.Data from the assay component ATG_STAT3_CIS was analyzed into 1 assay endpoint. This assay endpoint, ATG_STAT3_CIS, was analyzed with bidirectional fitting relative to DMSO as the negative control and baseline of activity. Using a type of inducible reporter, measures of mRNA for gain or loss-of-signal activity can be used to understand the reporter gene at the transcription factor-level as they relate to the gene STAT3. Furthermore, this assay endpoint can be referred to as a primary readout, because this assay has produced multiple assay endpoints where this one serves a reporter gene function. To generalize the intended target to other relatable targets, this assay endpoint is annotated to the dna binding intended target family, where the subfamily is stat protein.
Sequence of Signal transducer and activator of transcription 3 (Homo sapiens) (P40763 whole entry, looked up): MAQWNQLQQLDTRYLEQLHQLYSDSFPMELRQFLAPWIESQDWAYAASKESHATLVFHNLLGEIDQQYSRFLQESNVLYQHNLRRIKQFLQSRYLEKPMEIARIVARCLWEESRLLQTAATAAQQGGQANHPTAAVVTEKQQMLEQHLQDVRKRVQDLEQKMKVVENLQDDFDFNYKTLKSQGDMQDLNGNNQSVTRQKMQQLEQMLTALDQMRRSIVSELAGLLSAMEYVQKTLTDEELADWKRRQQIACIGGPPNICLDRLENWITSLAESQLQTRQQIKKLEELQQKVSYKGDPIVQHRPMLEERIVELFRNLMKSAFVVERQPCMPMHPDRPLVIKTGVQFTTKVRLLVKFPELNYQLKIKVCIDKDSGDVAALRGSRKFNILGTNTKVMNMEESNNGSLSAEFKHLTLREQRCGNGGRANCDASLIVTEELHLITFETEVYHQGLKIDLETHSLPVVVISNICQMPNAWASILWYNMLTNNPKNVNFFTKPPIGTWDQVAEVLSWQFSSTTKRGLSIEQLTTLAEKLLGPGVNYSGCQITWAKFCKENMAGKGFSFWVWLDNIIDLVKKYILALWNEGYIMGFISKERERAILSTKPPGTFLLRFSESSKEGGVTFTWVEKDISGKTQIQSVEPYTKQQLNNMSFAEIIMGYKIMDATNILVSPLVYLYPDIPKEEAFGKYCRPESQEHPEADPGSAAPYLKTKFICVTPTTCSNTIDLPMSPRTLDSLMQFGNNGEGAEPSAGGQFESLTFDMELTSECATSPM
Human liver HepG2 cells are transiently transfected with multiple reporter transcription units (MRTUs) in 6-well plates using FuGene 6 reagent (Roche; 3 ml FuGene/1 mg DNA). The MRTU constructs are regulated by a cis-regulating element (promoter). […] A major difference between the CIS and TRANS system is that in CIS activities of endogenous TFs are measured, whereas the TRANS assay evaluates changes in activities of exogenous, chimeric NR-Gal4 proteins. […] At the end of 24 hour incubation, total RNA was isolated using TriZol reagent (Invitrogen). The isolated RNA is then reverse-transcribed using oligo(dT) primer and Mo-MLV reverse transcriptase (Invitrogen) with DNAse I (Ambion) treatment for 30 min. The one-tenth of the produced cDNA was amplified by PCR using Taq DNA polymerase (Invitrogen) and two reporter sequence-specific primers. The PCR products were fluorescently labeled by primer extension with 6-arboxyfluorescein (6-FAM) 5'-labeled reporter sequence-specific primer (2 min at 95 C, 20 s at 68 C and 10 min at 72 C) and these products were digested with 5U of HpaI (New England Biolabs) for 2h at 37 C. The fragments were purified using Qiaquick PCR columns (Qiagen), analyzed on an ABI 3130xL genetic analyzer (Applied Biosystems) with peak positions identified by using a set of X-rhodamine (ROX)-labeled MapMarker1000 molecular weight standards (BioVentures). The raw capillary electrophoresis data was processed using Attagraph software (Attagene).
Consider `Cc1ccc2sc3cccc(C)c3c2c1`, for which the molecule was classed as inactive.
The same measure, in the same setting: in the case of `CCCCCCCCCCCCN(CCCCCCCCCCCC)CCCCCCCCCCCC` it was “inactive”; in that of `CCCCCCCCC`, “inactive”.
On to `c1ccc(CCCc2ccccn2)cc1`, for which the molecule was called inactive.
Still for that read-out and setting: in the case of `O=C(O)COCCN1CCN(C(c2ccccc2)c2ccc(Cl)cc2)CC1` (stereo not given) it was “inactive”.
Still for that read-out and setting: with `CC(=O)OCC=Cc1ccccc1` the entry was “inactive”; with `CC(=O)Nc1ccc(CC(=O)O)cc1`, “inactive”; with `CCCCC(CC)COC(=O)/C=C\C(=O)OCC(CC)CCCC` (stereo not given), “inactive”.
As for `CC(C)=CCCC(C)=CCCC(C)=CCO`, the result was inactive.
The same measure, in the same setting: with `CCCc1c(OCCCOc2ccc(OCC(=O)O)cc2)ccc(C(C)=O)c1O` the entry was “inactive”; with `OC[C@H]1O[C@H](O[C@]2(CCl)O[C@H](CCl)[C@@H](O)[C@@H]2O)[C@H](O)[C@@H](O)[C@H]1Cl`, “inactive”; with `CCCc1ccccc1O`, “inactive”.
The same measure, in the same setting: in the case of `O=C(O)CCCCC1CCSS1` (stereo not given) it was “inactive”.
Take `C=CC(C)(O)CCC=C(C)CCC=C(C)C` (stereo not given): the AC50 was 100 µM (active).
For the molecule `CNC[C@H](O)c1cccc(O)c1`, the molecule was called inactive.
Same read-out and setting: with `Cc1cccc(C)c1C` the entry was “inactive”; with `NCCCN1CCOCC1`, “inactive”.
On the same count and under the same terms, in the case of `CSc1nnc(C(C)(C)C)c(=O)[nH]1` it was “inactive”.
As to `NCCNCCN`, the molecule was called inactive.
Still for that read-out and setting: in the case of `CC(C)(C)c1cc(CCC(=O)NN)cc(C(C)(C)C)c1O` it was “inactive”; in that of `CCCCC[Si](OCC)(OCC)OCC`, “inactive”; in that of `C=C[Si](OCC)(OCC)OCC`, “inactive”.
Consider `COC(=O)c1ccc(C)cc1`, for which the outcome was inactive.
On the same count and under the same terms, in the case of `CC(C)C1CCC(O)CC1` (stereo not given) it was “inactive”; in that of `CCN(CC)CCOC(=O)c1ccc(N)cc1`, “inactive”.
For `CN1[C@@H]2CC(OC(=O)[C@H](CO)c3ccccc3)C[C@H]1[C@@H]1O[C@@H]12` (stereo not given in full), the call was inactive.
Take `O=P(c1ccccc1)(c1ccccc1)c1ccccc1`: the molecule was classed as inactive.
The same measure, in the same setting: with `CO[Si](C)(OC)c1ccccc1` the entry was “inactive”; with `NC(=O)c1ccccc1Cl`, “inactive”.
Turning to `Nc1nc2ccc([N+](=O)[O-])cc2s1`, the outcome was inactive.
On the same count and under the same terms, with `CN(C)C(=N)N=C(N)N` the entry was “inactive”; with `[Ca+2]`, “inactive”; with `Nc1ccc(S(=O)(=O)O)c(N)c1`, “inactive”.
As to `CC(C)(Oc1ccc(CCNC(=O)c2ccc(Cl)cc2)cc1)C(=O)O`, the result was inactive.
On the same count and under the same terms, in the case of `CC1(C)CCC(C)(C)c2cc(C(=O)Nc3ccc(C(=O)O)cc3)ccc21` it was “inactive”.
Still for that read-out and setting: in the case of `COc1cccc(OC)c1` it was “inactive”; in that of `CC(c1cc2ccccc2s1)N(O)C(N)=O` (stereo not given), “inactive”.
For `O=Cc1ccc(Cl)c([N+](=O)[O-])c1`, the outcome was inactive.
In the case of `O=C(O)c1cn(C2CC2)c2cc(N3CCNCC3)c(F)cc2c1=O`, the molecule was classed as inactive.
Same read-out and setting: in the case of `CCCCCCCCCCCCCCCC(=O)O` it was “inactive”.
